Results on 48 sequences are retold here after article PMC12820563, “FoxP3 forms a head-to-head dimer in vivo and stabilizes its multimerization on adjacent microsatellites”.

In all, about 16,000 sequences were measured (“rpm ratio (pull-down/input)”: median about 0.94, highest 2% from about 1.7 on). The full list was thinned out, with the highest values kept by preference.

The target of this test is T1, MBP-FoxP1dN (Mus musculus, UniProt P58462 326-579).
T1 sequence: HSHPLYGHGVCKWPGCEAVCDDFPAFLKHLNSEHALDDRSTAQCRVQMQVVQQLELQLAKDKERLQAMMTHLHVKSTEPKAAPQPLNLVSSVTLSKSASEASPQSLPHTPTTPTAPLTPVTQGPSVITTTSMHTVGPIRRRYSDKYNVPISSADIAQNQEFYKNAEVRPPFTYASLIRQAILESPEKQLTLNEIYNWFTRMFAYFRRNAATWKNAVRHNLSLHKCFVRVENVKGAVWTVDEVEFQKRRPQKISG
In words: PD-seq (MBP pull-down with sequencing); 20 mM Tris-HCl pH 7.5, 100 mM NaCl, 1.5 mM MgCl2, 0.4 uM protein, 0.1 uM dsDNA library, 30 min, room temperature, amylose pull-down; high values mean tight binding. To be noted: protein: recombinant; tags: His6-MBP; chain copies: 2; dsDNA, one strand shown. The gist of the method: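 The N-terminus-lacking fragment of mouse FoxP3 or FoxP1 carried a His6-MBP tag and was expressed in E. coli. At 0.4 µM it was incubated with 0.1 µM Klenow-filled degenerate double-stranded DNA library for 30 min at room temperature in Tris pH 7.5 buffer with NaCl and MgCl2, and complexes were caught on amylose resin, washed three times, released with proteinase K, PCR-barcoded and Illumina-sequenced. Binding is reads-per-million enrichment of pull-down over input with replicates pooled.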
As for “GATGATTGTTCTCCCAGCTGATGAATTAACCTGCTCGAGTAAACAAATTTTCCTAATCTTTCTGTTCAAGCGCCATCTAC”, the binding signal was 0.79 RPM ratio (pull-down/input). To “GATGATTGTTCTCCCAGCTGATGAATTATATCTATCGAGTAAACAAATTTTCCTAATCTTTCTGTTCAAGCGCCATCTAC” belongs 0.985 RPM ratio (pull-down/input); to “GATGATTGTTCTCCCAGCTGATGAATTGGCCAACTCGAGTAAACAAATTTTCCTAATCTTTCTGTTCAAGCGCCATCTAC”, 0.833 RPM ratio (pull-down/input). Turning to “GATGATTGTTCTCCCAGCTGATGAATTACATTTATCGAGTAAACAAATTTTCCTAATCTTTCTGTTCAAGCGCCATCTAC”, the binding signal was 1.52 RPM ratio (pull-down/input).

In the case of “GATGATTGTTCTCCCAGCTGATGAATTACTCCTCTCGAGTAAACAAATTTTCCTAATCTTTCTGTTCAAGCGCCATCTAC”, the binding signal was 1.05 RPM ratio (pull-down/input).

Take “GATGATTGTTCTCCCAGCTGATGAATTTGGCAGCTCGAGTAAACAAATTTTCCTAATCTTTCTGTTCAAGCGCCATCTAC”: the binding signal was 0.875 RPM ratio (pull-down/input).

As for “GATGATTGTTCTCCCAGCTGATGAATTCAGATATTCGAGTAAACAAATTTTCCTAATCTTTCTGTTCAAGCGCCATCTAC”, the binding signal is 1.01 RPM ratio (pull-down/input). For the sequence “GATGATTGTTCTCCCAGCTGATGAATTATTTATCTCGAGTAAACAAATTTTCCTAATCTTTCTGTTCAAGCGCCATCTAC”, the binding signal was 1.76 RPM ratio (pull-down/input).

In the case of “GATGATTGTTCTCCCAGCTGATGAATTTGTCTATTCGAGTAAACAAATTTTCCTAATCTTTCTGTTCAAGCGCCATCTAC”, the binding signal was 1.28 RPM ratio (pull-down/input). Consider “GATGATTGTTCTCCCAGCTGATGAATTTTACTAATCGAGTAAACAAATTTTCCTAATCTTTCTGTTCAAGCGCCATCTAC”, for which the binding signal was 1.14 RPM ratio (pull-down/input). To “GATGATTGTTCTCCCAGCTGATGAATTAAACTCTTCGAGTAAACAAATTTTCCTAATCTTTCTGTTCAAGCGCCATCTAC” belongs 0.825 RPM ratio (pull-down/input).

“GATGATTGTTCTCCCAGCTGATGAATTATGAATTTCGAGTAAACAAATTTTCCTAATCTTTCTGTTCAAGCGCCATCTAC”: the binding signal is 1.03 RPM ratio (pull-down/input). On to “GATGATTGTTCTCCCAGCTGATGAATTACTAAGGTCGAGTAAACAAATTTTCCTAATCTTTCTGTTCAAGCGCCATCTAC”, for which the binding signal was 1.03 RPM ratio (pull-down/input). In the case of “GATGATTGTTCTCCCAGCTGATGAATTCTAATAGTCGAGTAAACAAATTTTCCTAATCTTTCTGTTCAAGCGCCATCTAC”, the binding signal was 0.905 RPM ratio (pull-down/input). As for “GATGATTGTTCTCCCAGCTGATGAATTTATATTCTCGAGTAAACAAATTTTCCTAATCTTTCTGTTCAAGCGCCATCTAC”, the binding signal was 1.04 RPM ratio (pull-down/input). On to “GATGATTGTTCTCCCAGCTGATGAATTGTCACCATCGAGTAAACAAATTTTCCTAATCTTTCTGTTCAAGCGCCATCTAC”, for which the binding signal is 1.13 RPM ratio (pull-down/input). For the sequence “GATGATTGTTCTCCCAGCTGATGAATTATTCCTATCGAGTAAACAAATTTTCCTAATCTTTCTGTTCAAGCGCCATCTAC”, the binding signal is 1.08 RPM ratio (pull-down/input). Regarding “GATGATTGTTCTCCCAGCTGATGAATTTTGAACTTCGAGTAAACAAATTTTCCTAATCTTTCTGTTCAAGCGCCATCTAC”, the binding signal was 0.94 RPM ratio (pull-down/input). For the sequence “GATGATTGTTCTCCCAGCTGATGAATTTTTGTGTTCGAGTAAACAAATTTTCCTAATCTTTCTGTTCAAGCGCCATCTAC”, the binding signal is 1.95 RPM ratio (pull-down/input). Turning to “GATGATTGTTCTCCCAGCTGATGAATTGTTGTAATCGAGTAAACAAATTTTCCTAATCTTTCTGTTCAAGCGCCATCTAC”, the binding signal was 1.96 RPM ratio (pull-down/input). As for “GATGATTGTTCTCCCAGCTGATGAATTGTTCTTATCGAGTAAACAAATTTTCCTAATCTTTCTGTTCAAGCGCCATCTAC”, the binding signal was 1.41 RPM ratio (pull-down/input). In the case of “GATGATTGTTCTCCCAGCTGATGAATTTTATTGTTCGAGTAAACAAATTTTCCTAATCTTTCTGTTCAAGCGCCATCTAC”, the binding signal was 2.31 RPM ratio (pull-down/input). As to “GATGATTGTTCTCCCAGCTGATGAATTTGACGTATCGAGTAAACAAATTTTCCTAATCTTTCTGTTCAAGCGCCATCTAC”, the binding signal is 0.962 RPM ratio (pull-down/input). For “GATGATTGTTCTCCCAGCTGATGAATTGTCCCTCTCGAGTAAACAAATTTTCCTAATCTTTCTGTTCAAGCGCCATCTAC”, the binding signal was 0.967 RPM ratio (pull-down/input).

As for “GATGATTGTTCTCCCAGCTGATGAATTAGTGTTTTCGAGTAAACAAATTTTCCTAATCTTTCTGTTCAAGCGCCATCTAC”, the binding signal was 2.42 RPM ratio (pull-down/input). The same measure for “GATGATTGTTCTCCCAGCTGATGAATTGTTGTCATCGAGTAAACAAATTTTCCTAATCTTTCTGTTCAAGCGCCATCTAC”: 2.36 RPM ratio (pull-down/input); for “GATGATTGTTCTCCCAGCTGATGAATTGATGATCTCGAGTAAACAAATTTTCCTAATCTTTCTGTTCAAGCGCCATCTAC”: 0.99 RPM ratio (pull-down/input); for “GATGATTGTTCTCCCAGCTGATGAATTTGGTACGTCGAGTAAACAAATTTTCCTAATCTTTCTGTTCAAGCGCCATCTAC”: 0.997 RPM ratio (pull-down/input).

Regarding “GATGATTGTTCTCCCAGCTGATGAATTGTCTATTTCGAGTAAACAAATTTTCCTAATCTTTCTGTTCAAGCGCCATCTAC”, the binding signal is 1.31 RPM ratio (pull-down/input). “GATGATTGTTCTCCCAGCTGATGAATTCACGCTGTCGAGTAAACAAATTTTCCTAATCTTTCTGTTCAAGCGCCATCTAC”: the binding signal was 0.895 RPM ratio (pull-down/input). For the sequence “GATGATTGTTCTCCCAGCTGATGAATTTGTGTTTTCGAGTAAACAAATTTTCCTAATCTTTCTGTTCAAGCGCCATCTAC”, the binding signal was 2.61 RPM ratio (pull-down/input).

Take “GATGATTGTTCTCCCAGCTGATGAATTGTCCACATCGAGTAAACAAATTTTCCTAATCTTTCTGTTCAAGCGCCATCTAC”: the binding signal was 1.33 RPM ratio (pull-down/input). Turning to “GATGATTGTTCTCCCAGCTGATGAATTTGCTTTTTCGAGTAAACAAATTTTCCTAATCTTTCTGTTCAAGCGCCATCTAC”, the binding signal was 1.21 RPM ratio (pull-down/input).

Take “GATGATTGTTCTCCCAGCTGATGAATTTTCCCTCTCGAGTAAACAAATTTTCCTAATCTTTCTGTTCAAGCGCCATCTAC”: the binding signal was 0.877 RPM ratio (pull-down/input). Regarding “GATGATTGTTCTCCCAGCTGATGAATTCTATCTGTCGAGTAAACAAATTTTCCTAATCTTTCTGTTCAAGCGCCATCTAC”, the binding signal was 0.875 RPM ratio (pull-down/input). Turning to “GATGATTGTTCTCCCAGCTGATGAATTCTCTCCCTCGAGTAAACAAATTTTCCTAATCTTTCTGTTCAAGCGCCATCTAC”, the binding signal was 0.835 RPM ratio (pull-down/input). The same measure for “GATGATTGTTCTCCCAGCTGATGAATTTGCATTTTCGAGTAAACAAATTTTCCTAATCTTTCTGTTCAAGCGCCATCTAC”: 1.61 RPM ratio (pull-down/input).

Turning to “GATGATTGTTCTCCCAGCTGATGAATTGATTGTTTCGAGTAAACAAATTTTCCTAATCTTTCTGTTCAAGCGCCATCTAC”, the binding signal is 1.61 RPM ratio (pull-down/input). With “GATGATTGTTCTCCCAGCTGATGAATTGCTATTTTCGAGTAAACAAATTTTCCTAATCTTTCTGTTCAAGCGCCATCTAC”, the binding signal was 2.22 RPM ratio (pull-down/input). With “GATGATTGTTCTCCCAGCTGATGAATTCCTCAGATCGAGTAAACAAATTTTCCTAATCTTTCTGTTCAAGCGCCATCTAC”, the binding signal was 0.761 RPM ratio (pull-down/input). On to “GATGATTGTTCTCCCAGCTGATGAATTGGTAGGCTCGAGTAAACAAATTTTCCTAATCTTTCTGTTCAAGCGCCATCTAC”, for which the binding signal is 0.819 RPM ratio (pull-down/input). Take “GATGATTGTTCTCCCAGCTGATGAATTTCCGAGGTCGAGTAAACAAATTTTCCTAATCTTTCTGTTCAAGCGCCATCTAC”: the binding signal was 0.721 RPM ratio (pull-down/input). Turning to “GATGATTGTTCTCCCAGCTGATGAATTGAGCGTGTCGAGTAAACAAATTTTCCTAATCTTTCTGTTCAAGCGCCATCTAC”, the binding signal is 0.844 RPM ratio (pull-down/input).

Consider “GATGATTGTTCTCCCAGCTGATGAATTTGAACTTTCGAGTAAACAAATTTTCCTAATCTTTCTGTTCAAGCGCCATCTAC”, for which the binding signal is 0.845 RPM ratio (pull-down/input). With “GATGATTGTTCTCCCAGCTGATGAATTCGTGTATTCGAGTAAACAAATTTTCCTAATCTTTCTGTTCAAGCGCCATCTAC”, the binding signal is 1.35 RPM ratio (pull-down/input).

For the sequence “GATGATTGTTCTCCCAGCTGATGAATTGTTGTGATCGAGTAAACAAATTTTCCTAATCTTTCTGTTCAAGCGCCATCTAC”, the binding signal is 2.32 RPM ratio (pull-down/input). In the case of “GATGATTGTTCTCCCAGCTGATGAATTTTTGTTATCGAGTAAACAAATTTTCCTAATCTTTCTGTTCAAGCGCCATCTAC”, the binding signal was 2.35 RPM ratio (pull-down/input). To “GATGATTGTTCTCCCAGCTGATGAATTATTACTGTCGAGTAAACAAATTTTCCTAATCTTTCTGTTCAAGCGCCATCTAC” belongs 1.17 RPM ratio (pull-down/input).
